{"source": "PubChem BioAssay (NCATS)", "note": "Inconclusive results are not listed. Values without a mark were called inactive. Activity calls are given as the source filed them. Calls follow the shape of the dose curve; as a rule, active = well fitted inhibition curve with a large enough effect; inconclusive = small, poorly fitted or top-dose-only effect; inactive = no such curve, though single readings can be large or run the other way."}
{"system": "Zika virus NS2B-NS3 protease (linked construct)", "experiment": "Primary screen NINDS Rhodamine qHTS for Zika virus inhibitors (AID 1347160); also: nearly all actives have a fitted effect of over 55% in size; as to activity change, negative = inhibition: % is scaled to controls: 0 for no effect and ±100 for the full control effect", "settings": "purified NS2B-NS3 protease, Rhodamine110 substrate fluorescence; series mostly up to 57.1 µM; activity change, negative = inhibition: at the top concentration", "how_it_was_run": "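Purified NS2B-NS3 protease with the NS2B hydrophilic domain joined by a flexible linker (25 nM) in 10 mM Tris-HCl pH 8.0, 0.01% Tween 20, preincubated 15 min at RT with compound; Rhodamine110 peptide substrate 1.5 µM; fluorescence change over 15 min; 4-parameter Hill fit.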"}
{"smiles": "c1ccc(-c2oc3ncnc(NC[C@@H]4CCCO4)c3c2-c2ccccc2)cc1", "activity change, negative = inhibition": "5.56%"}
{"smiles": "CCCCn1c(=O)n(Cc2ccccc2F)c(=O)c2[nH]c(Cc3ccc(NC(C)=O)cc3)nc21", "activity change, negative = inhibition": "30.3%"}
{"smiles": "O=C(CO)N1CCC(c2[nH]nc(-c3ccc(Cl)cc3)c2-c2ccncn2)CC1", "activity change, negative = inhibition": "-18.8%"}
{"smiles": "CN(C)CCCNC(=O)c1ccc(-c2cc(O)c3ncccc3c2)cc1", "outcome": "inactive"}
{"smiles": "COc1nc(C)cnc1NS(=O)(=O)c1cccnc1-c1ccc(-c2nnco2)cc1", "activity change, negative = inhibition": "-15.7%"}
{"smiles": "CC(C)CNc1ccnc(NCc2csc(-c3ccccc3)n2)n1", "activity change, negative = inhibition": "443%"}
{"smiles": "O=C(CC12CC3CC(CC(C3)C1)C2)Nc1cccc2nc(NCCNCCO)ccc12", "activity change, negative = inhibition": "190%"}
{"smiles": "COc1nccc(-c2c(-c3ccc(F)cc3)ncn2C2CCC(O)CC2)n1", "note": "(configuration not stated)", "activity change, negative = inhibition": "13.4%"}
{"smiles": "CN1CCc2c(n(Cc3ccc(C(=O)NO)cc3)c3ccccc23)C1", "outcome": "inactive"}
{"smiles": "O=C(CCCN1CCN(c2ccc(F)cc2)CC1)NC1c2ccccc2CSc2ccccc21", "note": "(configuration not stated)", "activity change, negative = inhibition": "21.5%"}
{"smiles": "Cn1c(=O)c(-c2c(Cl)cccc2Cl)cc2cnc(Nc3cccc(C(=O)O)c3)nc21", "activity change, negative = inhibition": "9.85%"}
{"smiles": "Fc1ccc(CNc2ncnc3ccc(F)cc23)cc1", "activity change, negative = inhibition": "13.1%"}
{"smiles": "Clc1ccc(C2(c3ccc(-c4cn[nH]c4)cc3)CCNCC2)cc1", "activity change, negative = inhibition": "134%"}
{"smiles": "CCc1cccc(CC)c1NC(=O)N1Cc2[nH]nc(NC(=O)c3ccc(N4CCN(C)CC4)cc3)c2C1", "activity change, negative = inhibition": "14.6%"}
{"smiles": "NS(=O)(=O)c1ccc(Nc2nc(OCC3CCCCC3)c3[nH]cnc3n2)cc1", "activity change, negative = inhibition": "-3.31%"}
{"smiles": "Nc1ccc(-c2ccc3ncc4ccc(=O)n(-c5cccc(C(F)(F)F)c5)c4c3c2)cn1", "outcome": "inactive"}
{"smiles": "CC(=O)Nc1cccc(-n2c(=O)n(C3CC3)c(=O)c3c(Nc4ccc(I)cc4F)n(C)c(=O)c(C)c32)c1", "activity change, negative = inhibition": "21%"}
{"smiles": "CN1C(=O)C(Cc2c[nH]c3ccccc23)NC1=S", "note": "(configuration not stated)", "activity change, negative = inhibition": "-2.57% [at 33.1 µM]"}
{"smiles": "CCNC(=O)c1noc(-c2cc(C(C)C)c(O)cc2O)c1-c1ccc(CN2CCOCC2)cc1", "outcome": "inactive"}
{"smiles": "CNC1CCC(N(Cc2cccc(-c3ccncc3)c2)C(=O)c2sc3ccccc3c2Cl)CC1", "note": "(configuration not stated)", "activity change, negative = inhibition": "357%"}
{"smiles": "CC(C)(O)CC(=O)NCCn1ccc2ncnc(Nc3ccc(Oc4cccc(C(F)(F)F)c4)c(Cl)c3)c21", "activity change, negative = inhibition": "-11.6%"}
{"smiles": "CCC(=O)N1CCN(c2ccc(-n3c(=O)ccc4cnc5ccc(-c6cnc7ccccc7c6)cc5c43)cc2C(F)(F)F)CC1", "activity change, negative = inhibition": "-4.81% [at 10.7 µM]"}
{"smiles": "CN[C@@H](C)[C@H]1[C@H](O)C[C@@]2(C)[C@@H]3CC[C@H]4C(C)(C)[C@@H](NC)CC[C@@]45C[C@@]35CC[C@]12C", "outcome": "inactive [at 10.7 µM]"}
{"smiles": "Cc1cc(C(C)Nc2ccccc2)c2nc(N3CCOCC3)cc(=O)n2c1", "note": "(configuration not stated)", "activity change, negative = inhibition": "-16.1%"}
{"smiles": "CCN(CCO)CCCOc1ccc2c(Nc3cc(CC(=O)Nc4cccc(F)c4)[nH]n3)ncnc2c1", "activity change, negative = inhibition": "51.9%"}
{"smiles": "CS(=O)(=O)c1ccc(C2=C(c3ccccc3)C(=O)OC2)cc1", "activity change, negative = inhibition": "3.65%"}
{"smiles": "Cc1ccccc1-n1c(Cn2nc(-c3cccc(O)c3)c3c(N)ncnc32)nc2cccc(C)c2c1=O", "activity change, negative = inhibition": "14.7%"}
{"smiles": "CCN1CCN(c2ccc(Nc3cc(N(C)C(=O)Nc4c(Cl)c(OC)cc(OC)c4Cl)ncn3)cc2)CC1", "activity change, negative = inhibition": "55.8%"}
{"smiles": "CC1(C)CC(=O)c2c(C(F)(F)F)nn(-c3ccc(C(N)=O)c(NC4CCC(O)CC4)c3)c2C1", "note": "(configuration not stated)", "activity change, negative = inhibition": "23.5%"}
{"smiles": "C[C@@H](N)c1ccc(C(=O)Nc2ccnc3[nH]ccc23)cc1", "outcome": "inactive"}
{"smiles": "Cc1cnc(CNC(=O)c2c(=O)c3ccc(N4CCCN(C)CC4)nc3n3c2sc2ccccc23)cn1", "activity change, negative = inhibition": "6.93% [at 10.7 µM]"}
{"smiles": "CN1CCC(COc2cnc(-c3cccc(Cn4nc(-c5cccc(C#N)c5)ccc4=O)c3)nc2)CC1", "outcome": "inactive"}
{"smiles": "CN(C)CCOc1cc(-c2cn[nH]c2)ccc1NC(=O)C1COc2ccccc2O1", "note": "(configuration not stated)", "outcome": "inactive"}
{"smiles": "Cc1ccc2c(c1)c1c(n2CCc2ccc(C)nc2)CCN(C)C1", "outcome": "inactive"}
{"smiles": "Nc1ncnc2c1c(-c1cccc(OCc3ccccc3)c1)cn2C1CC(CN2CCC2)C1", "note": "(configuration not stated)", "activity change, negative = inhibition": "534%"}
{"smiles": "NS(=O)(=O)c1cc(Cl)c(Cl)c(S(N)(=O)=O)c1", "activity change, negative = inhibition": "2.17%"}
{"system": "not listed separately", "experiment": "qHTS to identify inhibitors of the type 1 interferon - major histocompatibility complex class I in skeletal muscle: primary screen against the NCATS Mechanism Interrogation Plate v5.0 (MIPE) Libary (AID 1347411); also: nearly all actives have a fitted effect of over 65% in size; also: potency is read from the fitted curve at half-maximal effect;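 as to activity change, negative = inhibition: plate controls were vehicle for no effect and reference inhibitor for full effect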", "settings": "iHSKM cells + IFN-b, HiBiT-tagged MHC-I luminescence, 24 h; series mostly up to 45.8 µM; activity change, negative = inhibition: at the top concentration", "how_it_was_run": "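Immortalized human myoblasts (C25cl48) with HiBit knocked into endogenous HLA-B*08:01 were stimulated with 4 ng/ml IFN-beta and given compounds in 11-point 1:3 titration from 46 uM. After 24 h at 37 C, lytic HiBiT luminescence was read.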"}
{"smiles": "c1ccc(-c2oc3ncnc(NC[C@@H]4CCCO4)c3c2-c2ccccc2)cc1", "activity change, negative = inhibition": "-39.7%"}
{"smiles": "O=C(CO)N1CCC(c2[nH]nc(-c3ccc(Cl)cc3)c2-c2ccncn2)CC1", "activity change, negative = inhibition": "-13.3%"}
{"smiles": "COc1nc(C)cnc1NS(=O)(=O)c1cccnc1-c1ccc(-c2nnco2)cc1", "activity change, negative = inhibition": "0.366%"}
{"smiles": "CC(C)CNc1ccnc(NCc2csc(-c3ccccc3)n2)n1", "Potency": "16.5 µM (active)"}
{"smiles": "O=C(CC12CC3CC(CC(C3)C1)C2)Nc1cccc2nc(NCCNCCO)ccc12", "activity change, negative = inhibition": "-10.4%"}
{"smiles": "CCc1cccc(CC)c1NC(=O)N1Cc2[nH]nc(NC(=O)c3ccc(N4CCN(C)CC4)cc3)c2C1", "Potency": "10.4 µM (active)"}
{"smiles": "CN1C(=O)C(Cc2c[nH]c3ccccc23)NC1=S", "note": "(configuration not stated)", "activity change, negative = inhibition": "4.04%"}
{"smiles": "CCNC(=O)c1noc(-c2cc(C(C)C)c(O)cc2O)c1-c1ccc(CN2CCOCC2)cc1", "Potency": "0.0415 µM (active)"}
{"smiles": "CN[C@@H](C)[C@H]1[C@H](O)C[C@@]2(C)[C@@H]3CC[C@H]4C(C)(C)[C@@H](NC)CC[C@@]45C[C@@]35CC[C@]12C", "activity change, negative = inhibition": "36.7% [at 8.44 µM]"}
{"smiles": "Cc1cc(C(C)Nc2ccccc2)c2nc(N3CCOCC3)cc(=O)n2c1", "note": "(configuration not stated)", "activity change, negative = inhibition": "-27%"}
{"smiles": "CN(C)CCOc1cc(-c2cn[nH]c2)ccc1NC(=O)C1COc2ccccc2O1", "note": "(configuration not stated)", "activity change, negative = inhibition": "16.9%"}
